# Shown are actives, neighbours in structure and some others; about 3.1% of the full set was active somewhere.
# ALOX15B inhib: inhibitors of human 15-lipoxygenase 2 (ALOX15B); purified 15hLO-2, xylenol orange hydroperoxide absorbance; Potency, µM (highest dose often 57.1 µM), for inactives: top-dose activity change, negative = inhibition, usual class: inhibitors; 0.56% of 110,000 active; note: potency is the fitted concentration of half-maximal effect; nearly all actives have a fitted effect of over 60% in size
#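 Purified human 15hLO-2 (50 nM) preincubated 15 min with compound, then 45 uM arachidonic acid for 90 min at RT in 25 mM Hepes pH 7.5, 0.01% Triton X-100. Hydroperoxide detected by Fe-xylenol orange; 573/405 nm absorbance ratio.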
# PNC inhibitor: inhibitors of perinucleolar compartment assembly; activity change (PNC), negative = inhibition, % at 10 µM; 3.1% of 140,000 active; PC3M PTB-GFP, PNC prevalence imaging, 16 h; hits give low values;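 active = readout at or below -70, meaning at least 70% loss of cells showing the perinucleolar compartment, a nuclear body marking cancer cells; inconclusive = readout between -30 and a set limit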;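 note: plate controls were DMSO wells for no effect and camptothecin positive control wells for full effect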
#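 Read-out is percentage of cells bearing a perinucleolar compartment, from automated 20x imaging of fixed, Hoechst-stained PC3M PTB-GFP cells. Cells were seeded 4 h, then exposed 16 h to compound (23 nl of library stock) in duplicate plates.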
# 12-hLO inh: blocks human 12-lipoxygenase activity; Potency, µM (titrated, usually from 57.1 µM), for the others: at the highest dose activity change, negative = inhibition, usual class: inhibitors; AID 1452; purified 12-hLO, xylenol orange hydroperoxide absorbance; 0.12% of 150,000 active; P18054; note: potency is the fitted concentration of half-maximal effect; nearly all actives have a fitted effect of over 55% in size
# Target sequence (P18054 whole entry, looked up): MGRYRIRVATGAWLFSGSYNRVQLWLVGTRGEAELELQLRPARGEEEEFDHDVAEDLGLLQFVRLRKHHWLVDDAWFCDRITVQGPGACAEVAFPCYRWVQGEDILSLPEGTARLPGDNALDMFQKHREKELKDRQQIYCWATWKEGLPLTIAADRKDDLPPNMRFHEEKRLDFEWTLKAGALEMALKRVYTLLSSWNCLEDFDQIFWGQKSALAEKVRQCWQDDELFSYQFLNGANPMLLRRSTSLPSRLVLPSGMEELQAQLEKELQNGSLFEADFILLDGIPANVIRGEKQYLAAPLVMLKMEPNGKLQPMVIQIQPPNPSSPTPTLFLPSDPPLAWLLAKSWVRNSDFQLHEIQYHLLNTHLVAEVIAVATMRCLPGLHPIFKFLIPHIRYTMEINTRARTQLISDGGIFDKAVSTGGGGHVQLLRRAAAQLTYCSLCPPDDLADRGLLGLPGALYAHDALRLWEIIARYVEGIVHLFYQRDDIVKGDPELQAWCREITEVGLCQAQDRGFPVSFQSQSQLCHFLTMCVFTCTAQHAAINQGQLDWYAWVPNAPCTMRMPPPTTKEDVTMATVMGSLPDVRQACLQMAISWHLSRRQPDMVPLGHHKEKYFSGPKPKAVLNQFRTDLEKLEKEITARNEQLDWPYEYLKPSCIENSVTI
#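 Purified human 12hLO (150 nM final) was preincubated with compounds for 15 min at room temperature in 25 mM Hepes pH 7.0, 0.01% Triton X-100, then reacted with 40 uM arachidonic acid for 30 min. Hydroperoxide was detected with ferrous iron/xylenol orange.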
# Active calls of the source: *; u = inconclusive; x = not tested or not shown; [ ] = remark or other dose. Unless noted, calls come from the whole dose curve; as a rule, active = well fitted curve in the direction sought with a large enough effect; inconclusive = small, poorly fitted or top-dose-only effect, or another doubt; inactive = no such curve, though single readings can be large; an effect the other way counts as inactive or inconclusive. Unless noted, % is set by controls: 0 for no effect and ±100 for the full control effect.
SMILES,ALOX15B inhib,PNC inhibitor,12-hLO inh
O=c1ccc(Oc2nc(N3CCCCC3)nc(N3CCCCC3)n2)n[nH]1,-2%,-100*,-4%
COCCNc1cc(C)nc2c3c(C)cc(C)nc3nn12,-15%,-6,-8%
COc1ccc2c(c1)c1nnc(SC)nc1n2C,-5%,-88*,-15%
Cc1cn(CC[C@H](N)C(=O)O)c(=O)[nH]c1=O,-2%[11.4 µM],x,2%[11.4 µM]
c1nc(NC2CC2)c2cc(-c3ccoc3)ccc2n1,8%,x,x
Cc1cc2c(c(=O)o1)C1(C(=O)N(C)c3ccccc31)C(C#N)=C(N)O2 (centres undefined),-5%,30,-1%
CC[C@@H]1OC(=O)[C@H](C)[C@H](O[C@@H]2C[C@](C)(OC)[C@H](O)[C@H](C)O2)[C@H](C)[C@H](O[C@@H]2O[C@@H](C)C[C@@H](N(C)C)[C@@H]2O)[C@](C)(O)C[C@H](C)C(=NOCOCCOC)[C@H](C)[C@H](O)[C@]1(C)O,2%[25.6 µM],x,0%[25.6 µM]
O=[N+]([O-])c1cccc2ccc(/C=C/c3ccc(F)cc3)nc12,x,-114*,-12%
O=C(O)CN(CCN(CC(=O)O)CC(=O)O)CCN(CC(=O)O)CC(=O)O,50%[25.6 µM],x,2%[25.6 µM]
O=C(CSc1nccn1-c1ccccc1)Nc1ccc2c(c1)OCO2,5%,-21,-17%
Cc1ccc(S(=O)(=O)c2c(N)n(/N=C/c3ccco3)c3nc4ccccc4nc23)cc1C,13µM*,-16,u
Cc1ccccc1C(=O)NNC(=S)Nc1cccc(C(F)(F)F)c1,x,-112*,-4%
CCC(CC)C(=O)Nc1cc([N+](=O)[O-])ccc1Cl,x,-116*,-4%
Cn1c(=O)c(-c2ccc(F)c(F)c2)nc2cncnc21,2%,x,x
O=C(NCc1ccccc1)N[C@@H](Cc1ccccc1)C(=O)O,0%,u,-1%
CCOC(=O)CNC(=O)Cn1cnc2c(nnn2-c2ccc(F)cc2)c1=O,3%,21,-6%
N#Cc1c(-c2ccccc2)ccnc1Oc1ccccc1,-7%,-96*,2%
CC[n+]1c(/C=C2/C=C(C)CC(C)(C)C2)sc2ccc(OC)cc21,25µM*,-30,-28%
O=[N+]([O-])c1cc(N(CCO)CCO)ccc1NCCO,u,x,-11%
COc1ccc(OCc2cccc(C(=O)NN)c2)cc1,x,u,1%
C1CCN2CC3CC(CN4CCCC[C@@H]34)C2C1 (some centres undefined),4%,x,-1%
C[C@H](N)C(=O)O,14%,x,-8%
COc1ccc(/C=C2\SC(c3ccc(C)cc3)=NC2=O)cc1OC,u,39,3%
COCCNC(=O)c1ccccc1NC(=O)c1ccccc1N(C)S(C)(=O)=O,x,-111*,4%
C[N+](C)(C)c1cc2c(nn1)Nc1ccccc1S2,7%[11.4 µM],x,9%[11.4 µM]
SMILES,ALOX15B inhib,PNC inhibitor,12-hLO inh
CCOc1ccc(C(=O)CCN2CCCCC2)cc1,-19%,-127*,-14%
CC(=O)O[C@H]1CC[C@@]2(C)[C@@H](CC[C@H]3[C@H]2CC(=O)[C@@]2(C)[C@@H]3C[C@H]3CC(C)=CC(=O)[C@H]32)C1,-3%[11.4 µM],x,4%[11.4 µM]
CCC(=O)O[C@@]1(C(=O)CCl)C(C)CC2C3CCC4=CC(=O)C=C[C@@]4(C)[C@]3(F)C(O)C[C@]21C (some centres undefined),-5%,x,-2%
O=C(N1CCOCC1)n1nnc2ccccc21,11%,u,-8%
CC(NC(=O)CCSCCC(=O)NC(C)c1ccccc1)c1ccccc1 (centres undefined),x,u,2%
CC1CC(C)CN(CC(O)COCCOc2ccc(Br)cc2)C1 (centres undefined),x,-102*,-3%
Cc1c(C(=O)N/N=C/c2ccc(Cl)cc2)[nH]c2ccc(Cl)cc12,x,-112*,1%
CC(C)(C)OC(=O)[C@H]([C@@H]1N[C@@H](C(=O)O)C(C)(C)S1)N1C(=O)c2ccccc2C1=O,-5%[11.4 µM],x,-1%[11.4 µM]
COC(=O)N1CCC2(CCCN(Cc3ccc(C#N)cc3)C2)CC1,3%,x,-3%
CCOc1cc2[nH]c(=O)n(CCCCC(=O)N3CCCCCC3)c(=O)c2cc1OCC,x,-100*,1%
CC(=O)Nc1cccc(NC(=O)c2cc3ccccc3o2)c1,1%,-27,5%
COc1ccc(/C=C/C(=O)c2ccc(O)cc2)cc1COc1ccc(F)cc1,-4%,u,-23%
COc1ccccc1/C=C\C=N\n1c(C2CCCCC2)n[nH]c1=S,13µM*,7,-9%
Cn1c(SCC(=O)NCc2ccco2)nnc1-c1ccccc1,x,31,-3%
COCCN1CN(S(=O)(=O)c2ccccc2)c2nc3ccccc3nc21,-15%,-117*,11%
COc1cc(CN2CCN(C(=O)CC(C)C)CC2)cc(OC)c1OC,-10%,u,-4%
CCOC(=O)c1c(C)[nH]c2ccc3c(c12)CN1CCc2cc(OC)ccc2[C@@H]1O3,44%,x,1%
CCS(=O)(=O)N1CCN(C(=O)c2ccc(-c3ccccc3)cc2)CC1,-9%,-25,-3%
O=c1c(-c2ccc(Cl)cc2)nc2cncnc2n1Cc1ccccc1Cl,4%,x,-1%
CCN(CC)CC(=O)N1c2ccccc2Sc2ccc(Cl)cc21,x,-100*,10%
COc1ccc(N2CSC3=C(C#N)C(c4cc(OC)c(OC)cc4OC)CC(=O)N3C2)c(OC)c1 (centres undefined),u,17,-14%
Cc1cc(/C=N/NC(=O)Cn2c3ccccc3c(=O)c3ccccc32)c(C)n1-c1ccccc1,4µM*,84,2%
COc1cccc(Cn2c(=O)c(-c3cccc(F)c3)nc3cncnc32)c1,14%,x,-15%
CC[n+]1c(/C=C2\C=C(C)CC(C)(C)C2)sc2ccccc21,25µM*,4,-25%
Nc1nc(-c2cc(-c3cccc4ccccc34)nc(N)n2)cc(-c2cccc3ccccc23)n1,-2%[11.4 µM],x,-3%[11.4 µM]
SMILES,ALOX15B inhib,PNC inhibitor,12-hLO inh
CC(=O)Nc1ncc2c(n1)CC(c1ccco1)CC2=O (centres undefined),11%,-29,6%
COc1cccc(NC(=O)c2ccccc2-c2nc(-c3cccc(C)c3)no2)c1,-2%,-139*,-6%
CCOc1ccccc1-n1c(SCC(N)=O)nc2ccccc2c1=O,2%,-106*,4%
Cc1ccc(NS(=O)(=O)c2ccc(OCC(=O)NCc3ccco3)cc2)cc1,-6%,25,-4%
Cc1ccc(CCC(=O)Nc2ccc(S(N)(=O)=O)cc2)o1,1%,12,2%
O=C1C(=O)N(Cc2cccc([N+](=O)[O-])c2)c2ccccc21,x,155,1%
Clc1cccc(-c2cc3nc4c(c(N5CCN(c6cnccn6)CC5)n3n2)CCCC4)c1,x,-100*,-4%
COc1ccc(CN2C3CCCC2CC(NC(=O)Nc2ccccc2)C3)cc1 (centres undefined),x,118,-4%
Cc1ccc(CN2CCN(/N=C/c3cccs3)CC2)cc1,x,-99*,-1%
COc1cc(Cl)c(C)cc1NC(=O)CSc1ccc(C)cc1,-4%,16,3%
CCn1c(-c2ccc(F)cc2)n[nH]c1=S,-10%,14,2%
O=C(c1ccco1)N1CCN(c2ncccn2)CC1,3%,-21,7%
CCCN1CC23C=CC(O2)C(C(=O)O)C3C1=O (centres undefined),-3%,-4,1%
